# Screening results: PubChem BioAssay, several laboratories
# Only some compounds are listed: those with a hit (about 0.5% of all), similar ones and a draw of the others.
# RTF Ca sens inh: cardiac RTF calcium desensitization. IANBD-labeled cardiac RTF, Ca2+ fluorescence. inhibition, % at 7.15 µM. 340,000 compounds, 0.12% hits. AID 493244;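 active = inhibition above the mean inhibition of all tested compounds plus 3 SD, cut at about 17% in these data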;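 also: assay run at fixed EC70 calcium of 1.6 mM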
# LANA DNA inh: KSHV C-LANA DNA binding inhibition | inhibition, % at 9 µM | AID 504423 | MBP-C-LANA/FAM-LBS DNA binding, fluorescence polarization | 340,000 compounds, 0.078% hits;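 active = highest replicate inhibition at or above 60% at 9 µM, even if other replicates fall short; inactive = all replicates below 60% inhibition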;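 also: 0% = neutral control wells and 100% = 4 µM acridine orange control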
# Keap1-Nrf2 PPI: inhibitors of human Keap1-Nrf2 protein-protein interaction | Q14145 | Keap1 Kelch-Nrf2 peptide fluorescence polarization, 1536-well | inhibition, % at 9.4 µM | 340,000 compounds, 0.15% hits; in the data active = inhibition above about 12%;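 also: human Keap1 Kelch domain with fluorescein labeled Nrf2 9mer peptide probe; 0% = neutral control wells and 100% = peptide positive control; higher means more block of Keap1 binding to Nrf2 peptide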
# Target sequence (Q14145 whole entry, looked up, the tested form may be a part): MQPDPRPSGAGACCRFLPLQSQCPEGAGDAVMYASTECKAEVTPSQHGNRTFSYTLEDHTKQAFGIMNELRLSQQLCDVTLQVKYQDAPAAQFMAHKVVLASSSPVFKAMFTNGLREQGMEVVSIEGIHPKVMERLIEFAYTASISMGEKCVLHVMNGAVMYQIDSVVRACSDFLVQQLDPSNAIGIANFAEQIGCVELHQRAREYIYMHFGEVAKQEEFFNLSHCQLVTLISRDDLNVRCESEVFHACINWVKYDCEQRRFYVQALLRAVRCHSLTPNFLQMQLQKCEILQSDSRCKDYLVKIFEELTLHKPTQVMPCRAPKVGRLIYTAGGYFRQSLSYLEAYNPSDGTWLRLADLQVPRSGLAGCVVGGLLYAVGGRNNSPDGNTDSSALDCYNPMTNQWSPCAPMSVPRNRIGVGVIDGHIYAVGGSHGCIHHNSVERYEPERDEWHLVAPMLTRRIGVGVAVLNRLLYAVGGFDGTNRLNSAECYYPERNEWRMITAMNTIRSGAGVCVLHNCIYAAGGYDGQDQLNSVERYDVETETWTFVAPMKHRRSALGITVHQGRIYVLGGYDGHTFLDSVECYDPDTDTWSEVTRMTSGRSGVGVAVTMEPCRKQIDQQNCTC
# RTF Ca sens act: increases calcium sensitivity of human cardiac regulated thin filaments; activation, % at 7.2 µM; IANBD-labeled TnC RTF fluorescence at EC20 calcium; 0% EC20 calcium, 100% full calcium; P19429+P45379; AID 493008; 340,000 compounds, 0.24% hits;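 active = activation above the mean over all tested compounds plus 3 SD, cut at about 30% in these data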;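 also: rise in fluorescence read as greater calcium sensitivity of cardiac thin filaments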
# RTF Ca inh conf: confirmation of inhibitors of cardiac thin filament calcium sensitivity; shares compounds with RTF Ca sens inh; reconstituted cardiac thin filaments, calcium sensitivity fluorescence; inhibition, % at 7.15 µM; 360 compounds, 8% hits; in the data active = inhibition above about 18%
# DNA intercal 2: counter-screen for C-LANA inhibitors: DNA intercalators | 20 tested, under 10 active | AC50, µM (doses to about 35 µM), for the others: top-dose activity change, negative = inhibition | shares compounds with LANA DNA inh | Acridine orange-DNA displacement, fluorescence polarization | AID 588364;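 active = signal drop with an AC50 no more than ten times the top valid dose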
# Keap1 Kelch bind: binders of human Keap1 Kelch domain | Keap1 Kelch thermal shift, delta Tm; stronger effect = higher value | max delta Tm, degrees C | 400 compounds, 8% hits | shares compounds with Keap1-Nrf2 PPI; in the data active = max delta Tm above about 0.48 degrees C
# Sypro dye melt: dye artifact in Keap1 thermal shift counter-screen. shares compounds with Keap1-Nrf2 PPI. Sypro Orange dye-only thermal melt, no protein, delta Tm; top dose 26 µM. delta Tm, degrees C (no concentration beside the values). 140 tested, under 10 active;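 active = at highest dose tested, delta Tm positive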
# The depositor's hits bear a star; i = inactive; ? = inconclusive; / = no result given; + = active, no number.
SMILES,RTF Ca sens inh,LANA DNA inh,Keap1-Nrf2 PPI,RTF Ca sens act,RTF Ca inh conf,Keap1 Kelch bind,others
Cc1ccc(-n2nnnc2SCC(=O)c2c(N)n(C3CC3)c(=O)[nH]c2=O)cc1,-9,22,42*,9,/,-0.08,
O=C(NCc1ccccn1)c1cccc(S(=O)(=O)NCc2ccccc2)c1,-8,-1,-6,3,/,/,
CCCN1C(=O)/C(=C\C=C2/Sc3ccccc3N2CCO)SC1=S,-7,-1,-2,-1,/,/,
CC1CCN(C(=O)CSc2nnc(CNC(=O)c3ccc(S(=O)(=O)N(C)C)cc3)o2)CC1,-5,0,-5,-3,/,/,
N=c1c(C(=O)NC2CCCC2)cc2c(=O)n3ccccc3nc2n1Cc1ccccc1,-14,1,?,-2,/,0.03,
Nc1c(C(=O)Nc2ccccc2F)sc2nc(Cc3ccccc3)cc(C(F)(F)F)c12,-8,44,33*,49*,/,-0.2,DNA intercal 2=19µM*
CC(C)(C)C(=O)/C=c1\[nH]c(=O)/c(=C\c2ccc(F)cc2)s1,-3,-1,-1,2,/,/,
O=C1NC(=O)/C(=C/c2ccccc2Cl)N1,-6,-1,112*,3,/,-0.15,
CSCCC(NC(=O)COc1ccccc1)C(=O)N(C)Cc1cccc(F)c1 (stereo unspecified),-8,-2,-4,2,/,/,
Cc1cc(C)n(CC(=O)NNC(=O)c2ccc(S(C)(=O)=O)cc2)n1,-8,0,-1,0,/,/,
O=C(O)c1cccc(-n2cccc2/C=C2/NC(=O)N(c3ccc(Cl)cc3)C2=O)c1,75*,110*,19*,-46,55*,0.46,
Cc1ccc(C)n1Cc1ccc(C(=O)O)cc1,71*,114*,-4,-35,22*,/,
CCCCC(CC)CO (stereo unspecified),-4,1,0,4,/,/,
O=C1c2cccc3c(O)ccc(c23)C(=O)N1c1ccc(Cl)cc1,i,71,39*,532*,/,0.21,
O=C(Nc1nc2c(s1)CN(Cc1ccccc1)CC2)C1CCC1,8,-1,-6,1,/,/,
O=C(O)CC(C(=O)O)N1C(=O)/C(=C/C=C/c2ccco2)SC1=S (stereo unspecified),66*,106*,-2,-25,21*,/,DNA intercal 2=6%
O=C1C(=Cc2ccco2)CCC1=Cc1ccco1,29*,116*,20*,3,60*,0.86*,
CC1(C)[C@@H](O[C@H]2O[C@H](C(=O)O)[C@@H](O)[C@H](O)[C@H]2O[C@@H]2O[C@H](C(=O)O)[C@@H](O)[C@H](O)[C@H]2O)CC[C@]2(C)[C@H]3C(=O)C=C4[C@@H]5C[C@@](C)(C(=O)O)CC[C@]5(C)CC[C@@]4(C)[C@]3(C)CC[C@@H]12,/,/,/,/,/,/,DNA intercal 2=-5%
Nc1ccc(-c2nc3ccc(N)cc3[nH]2)cc1,1,0,0,3,/,/,
O=C(N/N=C/c1ccc(F)cc1)c1cc(-c2ccco2)nc2ccccc12,19*,0,1,-16,3,/,
CCc1ccc(-c2nc(CS(=O)CC(=O)NCCCN3CCC(C)CC3)c(C)o2)cc1 (stereo unspecified),-3,-1,1,3,/,/,
O=C(O)C1Nc2c(O)cc(Cl)c([N+](=O)[O-])c2C2C=CCC12 (stereo unspecified),86*,120*,42*,-37,36*,0.92*,DNA intercal 2=5%
CNc1ccc2c3c(cccc13)C(=O)N(C)C2=O,i,109*,109*,+,/,0,
O=S(=O)(Nc1ncccn1)c1ccc(NC(=S)NCc2cccnc2)cc1,10,1,17*,2,/,-0.18,
O=c1[nH]c(=S)[nH]c2c1C(c1ccc(Br)cc1)c1c([nH]c(=S)[nH]c1=O)O2,69*,112*,45*,-51,1,-0.12,Sypro dye melt=-26
CC(=O)c1ccc2c(c1)C1C=CCC1C(C(=O)O)N2 (stereo unspecified),/,114*,21*,/,/,2.1*,DNA intercal 2=2%;Sypro dye melt=-33
